PubChem BioAssay AID1725 (National Center for Advancing Translational Sciences (NCATS), 2009)
The other results are listed elsewhere or left out. Records with an inconclusive call do not appear. A number with no mark means an inactive call. Calls of active or inactive are those of the source. Calls follow the shape of the dose curve; as a rule, active = well fitted inhibition curve with a large enough effect; inconclusive = small, poorly fitted or top-dose-only effect, or effect the other way; inactive = no such curve, though single readings can be large or run the other way.

test: Confirmation Concentration-Response Assay for Inhibitors of the ERK Signaling Pathway using a Homogeneous Screening Assay; Stimulation with EGF; conditions: HEK293 EGF-stimulated ERK phosphorylation, AlphaScreen; series mostly up to 57.5 µM; activity change, negative = inhibition: at the top concentration
Source text: qHTS Assay for Inhibitors of the ERK Signaling Pathway using a Homogeneous Screening Assay
NIH Chemical Genomics Center [NCGC]
NIH Molecular Libraries Screening Centers Network [MLSCN]
Assay Submitter (PI): Dr. Wei Zheng, NCGC/NIH
The Ras/extracellular-signal-regulated kinase (ERK) mitogen activated protein (MAP) kinase signaling pathway (ERK1/2 cascade) plays is a key role in transmitting signals from the cell surface to the nucleus (Nishida and Gotoh 1993; Chang and Karin, 2001). The cascade is initiated by the small G-protein Ras, which recruits Raf […], where activation occurs. Alternatively, this pathway can be activated by elevating intracellular cAMP.
Activation of the ERK pathway is essential in increased cell division and cell survival. Sustained and constitutive activation of the ERK pathway, however, has been linked to uncontrolled cell proliferation, increased cell survival, and tumor progression. Thus, the ERK has been as an attractive target for cancer chemotherapy in the past few years (Sebolt-Leopold and Herrera, 2004). Given its physiological and pathological importance, assessment of ERK phosphorylation has been broadly performed in both basic research and drug discovery. Most assays for the measurement of ERK phosphorylation use the antibody-based detection methods, such as western blot and ELISA. These assays require multiple reagent additions with cell wash steps and are not suitable for high-throughput screening.
The current cell-based ERK phosphorylation assay was performed using AlphaScreen platform. AlphaScreen is a two bead-based proximity-dependent chemical energy transfer luminescent assay platform. […]
HEK293 cells stably expressing type-1 vasopressin receptor (V1b) were maintained in DMEM medium (Invitrogen, Carlsbad, CA) at 37C under a humidified atmosphere containing 5% CO2 and 95% air. […] The ERK phosphorylation in cells was determined using an AlphaScreen assay kit provided by PerkinElmer. […] AC50 values were determined from concentration-response data modeled with the standard Hill equation. […]

SMILES	Potency	activity change, negative = inhibition [%]
CN(C)c1ccc(Nc2c3c4c(cccc4n(C)c2=O)C(=O)c2ccccc2-3)cc1	11.2 µM (active)	
CN(C)c1cc2c(Nc3ccc4c(cnn4Cc4ccccc4)c3)ncnc2cn1	2.82 µM (active)	
CCCNc1ncnc2sc(C)c(C)c12		-8.99
